Data on 54 compounds can be found in ChEMBL document CHEMBL4513216, “Probing the Open Global Health Chemical Diversity Library for Multistage-Active Starting Points for Next-Generation Antimalarials” (ACS Infect Dis, 2020).

Among all 69,000 compounds or so, about 8,600 (12%) showed an effect of 50% or more. This excerpt belongs to a sample that is enriched for strong results.

In the test the test system is Plasmodium berghei. Put plainly: Screen against P. berghei liver stage (PbLuc), transformed with Luciferase, at 10uM. To be noted: tested at 10 uM. It counts as functional, HepG2.
Turning to `COc1cccc(N2C(=O)CC3(CCCNC3)C2=O)c1` (centres undefined), the INHIBITION came to -33.1%.

`CCO[C@@H]1CO[C@@]2(CCCN(Cc3scnc3C)C2)C1`: the INHIBITION worked out at 5.14%. As to `CN(CCn1nc2ccccn2c1=O)CC(=O)N(C)C1CCCCC1`, the INHIBITION is listed as -111%. The result for `CN(C)Cc1cnc2n1CCN(C(=O)Cc1cccc(F)c1)CC2` reads 37.9%. For the compound `CC[C@@]1(O)CCN(CCCOc2ccc(C(N)=O)cc2)C[C@H]1O`, the INHIBITION worked out at 50.5%. The result for `Cc1ccc(N2C[C@H](O)[C@@H](N3CCN(c4ccccn4)CC3)C2)nn1` reads 6.29%; that for `COCc1cn(C2CCN(Cc3ccc(Cl)s3)CC2)nn1`, 5.23%; that for `CCN1Cc2cc(F)ccc2N(C(C)=O)CCC1=O`, 23%. The same measure for `Cc1ccc(CN2CCN(CC(=O)Nc3ccc4nsnc4c3)CC2)o1`: 46.1%; for `COc1ccc(C(=O)CNC(=O)c2nc(Cl)sc2C(C)C)cc1`: -44.2%. `CSCCC1c2nc[nH]c2CCN1Cc1ccccc1C(F)(F)F` (centres undefined): the INHIBITION amounted to 69.1%. The result for `Cc1ccc(C(C)(C)CNC(=O)NC(C)Cn2cncn2)cc1` (centres undefined) reads 61.1%; that for `CCc1noc(CNC2CCCN(Cc3noc(C4CC4)n3)C2)n1` (centres undefined), -6.14%; that for `O=C1NCC(C(=O)NCc2ccccc2CN2CCOCC2)N1` (centres undefined), 15.2%.

As to `Cc1ccc(CC(=O)N2CCOC(c3ncc(CN(C)C)[nH]3)C2)s1` (centres undefined), the INHIBITION was 7.19%. The result for `Cc1nn(C)c(C)c1NC(=O)CN1CCOC(Cn2cccn2)C1` (centres undefined) reads 47.1%. The same measure for `CC1CCN(Cc2ccccc2CNC(=O)C2CNC(=O)N2)CC1` (centres undefined): 13.8%; for `CNC(=O)[C@@H]1COC[C@H]2CN(C(=O)c3ccc(C)c(F)c3)C[C@H]21`: 31.9%. The same measure for `O=C(Cc1ccon1)N1CCN(c2ccc(F)cc2Cl)CC1`: 50%; for `Cc1nc2ncc3c(=O)n(C)ccc3n2n1`: 0.647%. `O=C(Cn1cc(I)cn1)N1CCNC1=O`: the INHIBITION was -28%. For the compound `CCc1n[nH]c(C2CN(C(=O)Cc3cccs3)CCO2)n1` (centres undefined), the INHIBITION stood at -33.7%.

On to `Cc1cc2c(=O)n3c(nc2s1)CCN(Cc1[nH]cnc1C)CC3`, for which the INHIBITION was 54.4%. For the compound `CC(C)N(CCC#N)C(=O)c1cnc(-c2ccc3c(c2)OCO3)s1`, the INHIBITION came out at -73.9%.

As to `COc1ncccc1CN1C[C@H]2CCN(c3ccc(C)nn3)C[C@H]2C1`, the INHIBITION came to 41.4%.

With `Cc1ncncc1C(=O)N1CCC(O)(CN(C)Cc2ccc(F)cc2)C1` (centres undefined), the INHIBITION came to 6.32%. In the case of `CC(=O)N1CC(C)CN(C(=O)c2cccnc2C)c2ccccc21` (centres undefined), the INHIBITION turned out to be -9.8%. The same measure for `CCN(CC)CCC(=O)N1CCc2c(nc(N(C)C)nc2N(C)C)C1`: 30.1%; for `NC(=O)C(NCc1cccs1)c1ccccc1` (centres undefined): 60.1%; for `O=C(C1CCOC1)N1C[C@H]2CN(Cc3ccncc3)C(=O)[C@H]2C1` (some centres undefined): -22.2%. The same measure for `Cc1c(C(=O)NS(=O)(=O)c2ccc(F)cc2)cnn1CC(C)C`: 56%; for `COC1CCCN(C(=O)NCCCF)C1` (centres undefined): 55.5%. The same measure for `Clc1ccc2oc(C3CCN(Cc4nc(C5CC5)no4)CC3)nc2c1`: 42.6%; for `Cc1nc2c(c(=O)[nH]1)CN(C(=O)CCC1CCCN(C)C1)C2` (centres undefined): 48.2%; for `CC(C)c1ccc(O)c(C(=O)NCc2cc[nH]n2)c1`: 12.8%. Consider `COCC1CC2(CCN(C(N)=O)CC2)CN1Cc1csc(C)n1` (centres undefined), for which the INHIBITION is 41%. The result for `CC(C)Nc1ncnc2c1CCN(C(=O)Cc1ccccn1)CC2` reads 8.69%; that for `Cc1nc(N(C)C)nc(C)c1NC(=O)c1ccccc1C(F)(F)F`, 46.3%; that for `Cc1cc(C)c(S(=O)(=O)Nc2c(C)nc(N(C)C)nc2C)cc1C`, 4.12%. For `Cc1ccc(OCCSC2=NCCN2)cc1`, the INHIBITION is given as 32.5%. With `COc1cccc(C(NCc2ccc(SC)cc2)c2nccn2C)c1` (centres undefined), the INHIBITION is given as 51.2%. On to `O[C@@H]1C[C@H]2CN(CC3CCCCC3)[C@H](Cc3ccccc3)CN2C1`, for which the INHIBITION worked out at 16.2%. `CCc1nc(C)cn1C(=O)Nc1ccc(F)cc1`: the INHIBITION stood at 78.2%. The result for `COCCNC(=O)Cn1cc(OCc2ccccc2F)c(=O)cc1CO` reads 10.5%. Take `CC(=O)N1CC=C(n2c(=O)[nH]c3ccccc32)CC1`: the INHIBITION stood at 21.4%.

As for `O=C1O[C@@H]2CN(c3ccncc3)C[C@@H]2N1CCCc1ccc(F)cc1`, the INHIBITION was determined as 75.2%. The result for `CN1C(=O)CCCC12CCCN(Cc1cccs1)C2` (centres undefined) reads -2.35%. Regarding `Cc1ccoc1C(=O)N1CCC(n2cc(CO)nn2)CC1`, the INHIBITION came out at -37.8%. As to `Cc1cc(-c2ccc(=O)n(C3CCN(C(=O)C4CCC4)CC3)n2)c(C)o1`, the INHIBITION is -30.9%. In the case of `CCN1CC(C(=O)NCc2ccc3c(c2)nc(C)n3C)CCC1=O` (centres undefined), the INHIBITION is 11.9%. The result for `Cc1nc(C)n(CC2CN(c3nnc(C)c(C)c3C#N)CCO2)n1` (centres undefined) reads -27.3%; that for `O=C(NC1CC(F)(F)C1)[C@]12COC[C@H]1CN(Cc1ccsc1)C2`, 35.8%; that for `CC1=N[C@@]2(CC[C@@H]3CN(S(=O)(=O)CC(C)C)C[C@@H]32)C(=O)N1CC(C)C`, 40.4%. For the compound `Cn1nnc2c1CCN(CC1CC1)C2COCC1CC1` (centres undefined), the INHIBITION is 38.5%.
